Compound activity as filed in PubChem.
LASV entry inh – blocks Lassa virus binding to or entry into cells. Lassa virus pseudotype entry inhibition, cell reporter. 300,000 tested, 1.2% active. Potency, µM (highest dose often 37.9 µM), inactives show top-dose activity change, negative = inhibition, most hits filed as inhibitors; calls by dose curve; tested in HEK293 cells; further: potency means the concentration at half of the fitted maximal effect; nearly all actives have a fitted effect of over 50% in size
Marburg entry inh – inhibitors of Marburg virus binding or cell entry; AID 540276; Marburg virus pseudotyped entry inhibition, cell reporter; 300,000 tested, 1.8% active; Potency, µM (doses to about 37.8 µM), for inactives: at the highest dose activity change, negative = inhibition, most hits filed as inhibitors; calls by dose curve; tested in HEK293 cells; further: potency means the concentration at half of the fitted maximal effect
HCMV antiviral – blocks human cytomegalovirus replication. 410,000 tested, 4.5% active. AID 1259415. HFF cells, HCMV-luciferase reporter, 72 h; active compounds read low. activity change, negative = inhibition, % at 57.5 µM; in the data active means activity change below about -60%; inconclusive means no clear call, values can overlap the other calls; inactive means above about -39%
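Two compound doses tested in HFFs infected with HCMV-luciferase, MOI 1 PFU/cell, 72 h at 37C. Lysate luminescence read with OneGlo; data normalized against buffer-only and 10uM Salinomycin inhibitor controls.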
HCV inhibitor – inhibitors of hepatitis C virus infection; Huh7.5.1 HCVcc-Cre infection, luciferase reporter, 44 h; 340,000 tested, 3.4% active; Potency, µM (top dose mostly 41.8 µM), without a hit: at the top dose activity change, negative = inhibition, actives largely listed as inhibitors; active means well fitted inhibition curve with a large enough effect; inconclusive means small, poorly fitted or top-dose-only effect, or another doubt; inactive means no such curve, though single readings can be large or run the other way; further: potency means the concentration at half of the fitted maximal effect
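Seed cells (1,000/well) for 4 h; treat with compound and infect with HCVcc-Cre, moi about 0.5. Incubate 44 h, then detect luciferase activity.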
FMDV antiviral – blocks foot and mouth disease virus; Potency, µM (titrated, usually from 57.9 µM), for the others: at the top dose activity change, negative = inhibition, most hits filed as inhibitors; 410,000 tested, 1.2% active; FMDV antiviral cell-based qHTS; calls by dose curve; tested in HEK293T cells; further: read-out not given here; potency means the concentration at half of the fitted maximal effect; nearly all actives have a fitted effect of over 45% in size
Starred values were filed as active, the others as inactive; ? = inconclusive; . = no result given; [ ] = dose if it differs, or a comment. This is a sample that favours compounds with a hit; in the whole collection about 7.9% have one here. On the % scale 0 is the no-effect control and ±100 the full control effect.

SMILES | LASV entry inh | Marburg entry inh | HCMV antiviral | HCV inhibitor | FMDV antiviral
COc1ccc(/C=C/c2cc(-c3ccc(C)cc3)o[n+]2C)cc1 | ? | ? | -104* | ? | 2.8µM*
Clc1ccc(OCCN2CCOCC2)cc1Cl | -10% | -1% | -22 | -3% | 34%
Cc1ccc(N2C(=O)c3ccccc3C2Nc2ccc(S(=O)(=O)N3CCCCC3)cc2)nc1 (configuration not stated) | . | -2% | 11 | ? | 28%
CCC(=O)Nc1nc2ccc([N+](=O)[O-])cc2s1 | -11%[46.1 µM] | -2%[46.1 µM] | -60* | -4% | -14%
Cc1ccc2cc(CN(C(=O)c3cccc(Cl)c3)c3ccccc3)c(=O)[nH]c2c1 | ? | 3%[46.1 µM] | 11 | . | ?
Cc1ccc(CNc2nc(NCC3CC3)nc3ccsc23)c(C)c1 | . | . | -77* | . | ?
CC(C)(CC(=O)NCc1ccc(Cl)cc1Cl)CC1=NS(=O)(=O)c2ccccc2N1 | ? | . | -89* | . | ?
CN(C)S(=O)(=O)c1ccc(C(=O)Nc2nnc(-c3cccs3)o2)cc1 | . | . | ? | ? | 32%
O=C(Nc1ccc(F)cc1F)c1cccc(C(=O)Nc2ccc(F)cc2F)n1 | 7% | 8% | -99* | -15% | -10%
NS(=O)(=O)c1ccc(N2N=C(c3ccccc3)CC2c2cccc(F)c2)cc1 (configuration not stated) | ? | ? | -12 | ? | -16%
COCCNC(=O)C(c1ccc(F)cc1)N(CCOC)C(=O)CCC(=O)Nc1ccccn1 (configuration not stated) | 8% | 6%[46.1 µM] | 0 | 22% | 3%
Cc1cccc(C(=O)NCc2nc(-c3cccc(NC(=O)c4ccoc4C)c3)oc2C)n1 | . | . | . | . | -19%
COc1ccccc1/C=C(\NC(=O)c1ccc(OC)c(OC)c1)C(=O)Nc1cccc([N+](=O)[O-])c1 | ? | 2% | -61* | -10% | -10%
Cn1c(/C(C#N)=C/c2ccc(O)cc2)nc2ccccc21 | . | . | 16 | -11% | 16%
CCOC(=O)c1c(NC(N)=O)sc(C)c1C | -9% | 1% | 66 | 0.89µM* | -17%
COc1ccc(-c2nc3cnc(N(C)C)nc3n(C[C@H]3CCCO3)c2=O)cc1 | . | . | . | . | 1%
O=C(c1cc(-c2cccs2)on1)N1CCN(C(c2ccccc2)c2ccccc2)CC1 | ? | ? | ? | 2.8µM* | -21%
CCc1ccccc1NC(=O)Nc1ccc2c(c1)N(CC)C(=O)c1ccccc1S2 | 3%[46.1 µM] | -19%[46.1 µM] | -84* | . | -10%
Cc1ccc(S(=O)(=O)N2CCOC23CCN(S(=O)(=O)c2c(C)cc(C)cc2C)CC3)cc1 | ? | ? | -98* | ? | -1%
Cc1cc(C)c2cc(CN(CCCN(C)C)C(=S)NCc3ccccc3)c(=O)[nH]c2c1 | ? | ? | -17 | 10µM* | 8%
CC(C(c1ccc2c(c1)OCO2)c1c(N)n(C)c(=O)n(C)c1=O)[N+](=O)[O-] (configuration not stated) | . | . | -63* | -3% | -15%
CC(=O)/C(=C\Nc1ccc(OCc2ccccc2)cc1)c1ccccc1 | -22% | -7% | 0 | -11% | -2%
CC(=O)Nc1ccc(S(=O)(=O)N2c3ccc(F)cc3CCC2C)cc1 (configuration not stated) | . | . | -31 | -23% | -9%
O=c1cc[nH]c2ccc(Cl)cc12 | 11% | 18% | 16 | 5%[8.37 µM] | -7%
CC(=O)N1CCSc2ccc(S(=O)(=O)Nc3ccccc3C)cc21 | ? | 12%[46.1 µM] | -12 | 11µM* | -4%
SMILES | LASV entry inh | Marburg entry inh | HCMV antiviral | HCV inhibitor | FMDV antiviral
CC[n+]1c(/C=C/N(C)c2ccccc2)sc2ccc(Cl)cc21 | ? | 2.9µM* | -97* | ? | .
Cc1cc(C)cc(N(C(=O)c2csnn2)C(C(=O)NC2CCCC2)c2ccccn2)c1 (configuration not stated) | ? | ? | -34 | 28% | 2%
O=C1/C(=C\c2ccccc2)SC(=S)N1CCC(=O)N1CCCCC1CCO (configuration not stated) | . | . | -86* | 22% | 0%
COc1ccc(-c2nc(SCC(=O)Nc3ccc4c(c3)OCO4)c(-c3ccccc3)[nH]2)cc1 | 7%[46.1 µM] | 9%[46.1 µM] | -28 | . | 6%
CC1(C)CCC2=C(O1)c1ccccc1C(=O)C2=O | . | 13µM* | . | . | ?
COc1ccc(C(=O)Nc2ccc3oc(Cc4ccc(Cl)cc4)nc3c2)cc1OC | . | 0% | -23 | 11µM* | ?
CO/N=C/C(=N\Nc1ccccc1)C(=O)c1ccccc1 | -23% | ? | -39 | ? | -4%
CCN(CC)CCC(=O)N1C/C(=C/c2ccccc2)C(=O)/C(=C\c2ccccc2)C1 | 10µM* | 11µM* | -100* | ? | 3.5µM*
